Data as given in PubChem BioAssay (EPA / NIEHS).
The source made the active and inactive calls. Rule for the calls: active = hit-call score of the fitted dose curve at least 0.9, where 1 is the maximum; inactive = score below 0.9.

Read-out: Protein phosphatase 2A (PPP2R4), PTPA (gene 5524)
Assay: LTEA_HepaRG_PPP2R4: Life Technologies and Expression Analysis (LTEA) Assay for Protein phosphatase 2A (PPP2R4) using HepaRG (AID 2283522)
Conditions: mRNA level, 48 h; actives raise or lower the signal
Procedure: LTEA_HepaRG is a cell based, multiplexed-readout assay that uses HepaRG, a human liver cell line, with measurements taken at 48 hours after chemical dosing on a 96-well plate.LTEA_HepaRG_PPP2R4 is one of 102 assay component(s) measured in the LTEA HepaRG cell culture assay. It is a marker of Cell proliferation, survival, death.Data from the assay component LTEA_HepaRG_PPP2R4 was analyzed into 1 endpoint. This assay endpoint, LTEA_HepaRG_PPP2R4, was analyzed with bidirectional fitting relative to DMSO as the negative control and baseline of activity. Using a type of inducible reporter, measures of mRNA induction for gain or loss-of-signal activity can be used to understand regulation of transcription factor activity. To generalize the intended target to other relatable targets, this assay endpoint is annotated to the phosphatase intended target family, where the subfamily is serine/threonine phosphatase.
A total of 1060 chemcials from the ToxCast library were tested in eight-point concentration-response experiments. Cell culture and cytotoxicity assays were conducted at Thermo Fisher Scientific's Custom Services facility (Madison, WI). A single lot of human HepaRG cells (Thermo Fisher Scientific, Frederick, MD) was used for the cell culture experiments. 96-well format collagen type I coated plates of human HepaRG cells were prepared using established methods. Briefly, cryopreserved HepaRG cells were thawed, plated at a density of approximately 100,000 cells/well in HepaRG Thaw, Plate, and General Purpose media (HPRG770, Thermo Fisher Scientific), and incubated for 48 hours. 0.5% DMSO was selected as vehicle control to balance the requisite need of DMSO in HepaRG cultures to maintain differentiation (for example, baseline metabolism, proportions of hepatocytes vs. cholangiocytes), while enabling further hepatic receptor pathway activation (for example, PXR and CAR) in response to chemical exposure. 48 hours after plating, the culture medium was replaced with HepaRG Serum-Free Incudtion Media. Cells were exposed to each test chemical in duplicate and maintained in CO2 incubators for another 48 hours. Chemical plates were thawed to room temperature and 200x concentrations of treatment groups were prepared. 8-point conentration-reponse curves were made with the highest exposure at 100 uM, followed by half-log dilutions, all in 0.5% DMSO. Each test plate contained variouse controls, induction positive controls (1mM phenobarbital), cytotoxicity positive controls ([…] aflatoxin B1), vehicle controls (0.5% DMSO), and total lysis controls (0.5% DMSO). Cell morphology images were taken using an Essen IncuCyte FLR automated microscope, with six 96-well plates imaged in about 24 minutes. Images were captured and exported and JPEG files. Spent culture media was transfered to black-well plates for the LDH assay, and remaining media was sorted at -80 C for later use. Cells were treated with RLT buffer and frozen until shipped for gene expression analysis. Total RNA was isolated from the cell suspension in 75 uL of Buffer RLT (Qiagen, Germantown, MD 20874) by Quintiles/Expression Analysis (Durham, NC) using a custom isolation procedure. Total RNA from each plate well was transferred to a preamplification plate. Fluidigm's 96.96 Dynamic ArrayTM (Fluidigm, Amsterdam, the Netherlands) technology was used for gene expression analyses by quantitative reverse transcription polymerase chain reaction (qRT-PCR, performed by Quintiles/Expression Analysis, Durham, NC)89. Standard TaqManTM Assays (Applied Biosystems/ThermoFisher Scientific, Foster City, CA) were used to assess the expression of 93 genes selected based on their selectivity and sensitivity to important hepatic receptors known to be modulated by environmental chemicals; importance in human hepatocyte functionality; and hepatotoxicity. […]

Structure (SMILES)	outcome	AC50
COc1cc(C=O)cc2c1[C@H](COC(N)=O)[C@]1(OC(C)=O)ON2C[C@H]2[C@@H]1N2C(C)=O	inactive	
C1=Cc2cccc3cccc1c23	inactive	
Clc1ccc(Cl)c(Cl)c1	inactive	
Cc1ccc(N)cc1	inactive	
CCCCCCCCCCCCCN1CC(C)OC(C)C1 (stereo not given)	inactive	
CS(=O)(=O)NC(=O)c1cc(Oc2ccc(C(F)(F)F)cc2Cl)ccc1[N+](=O)[O-]	inactive	
Cc1ccc(N)c(N)c1	inactive	
c1ccc2c(c1)oc1ccccc12	inactive	
CCC(C)c1ccc(O)cc1 (stereo not given)	inactive	
CCCCCCCCn1sccc1=O	inactive	
Cc1cccc(N)c1N	inactive	
CCCCOC(=O)c1ccccc1C(=O)OCc1ccccc1		0.349 µM (active)
O=[N+]([O-])c1ccc(Oc2ccc(Cl)cc2Cl)cc1	inactive	
CN(C)C(=O)Nc1ccc(Cl)cc1	inactive	
CCNS(=O)(=O)C(F)(F)C(F)(F)C(F)(F)C(F)(F)C(F)(F)C(F)(F)C(F)(F)C(F)(F)F	inactive	
OCCCBr	inactive	
N#CC(Br)Br	inactive	
Clc1ccc(C(c2ccc(Cl)cc2)C(Cl)(Cl)Cl)cc1	inactive	
CCCSC(=O)N(CCC)CCC	inactive	
c1ccc(N=Nc2ccccc2)cc1	inactive	

Structure (SMILES)	outcome	AC50
[O-][Cl+]O	inactive	
CC(C)(C)OOC(=O)c1ccccc1	inactive	
C=CCc1ccc2c(c1)OCO2	inactive	
COC(=O)c1ccccc1N	inactive	
[Cl-].[Cl-].[Hg+2]	inactive	
CN(C)c1ccccc1	inactive	
[As]#[In]	inactive	
CC(C)(C)C(O)(CCc1ccc(Cl)cc1)Cn1cncn1 (stereo not given)		50 µM (active)
C[N+](C)(C)CC1CO1 (stereo not given)	inactive	
CCOC(=O)[C@]1(c2ccccc2)Oc2ccccc2[C@@H]1N	inactive	
O=C(N[C@H](c1ccccc1)[C@@H]1CN2CCC1CC2)c1c(Cl)ccc(C(F)(F)F)c1Cl		75.3 µM (active)
CCCCC(CC)COC(=O)c1ccc(C(=O)OCC(CC)CCCC)c(C(=O)OCC(CC)CCCC)c1 (stereo not given)	inactive	
Nc1ccc(N=Nc2ccccc2)cc1		21.1 µM (active)
ClC1=C(Cl)C2(Cl)C3C(Cl)C=CC3C1(Cl)C2(Cl)Cl (stereo not given)	inactive	
Cn1cc(-c2ccccc2)c(=O)c(-c2cccc(C(F)(F)F)c2)c1	inactive	
Clc1ccccc1Cl	inactive	
OCCOCCO	inactive	
CCOc1cccc(C2(N3CCN(c4ccccc4)CC3)CCC(C)CC2)c1 (stereo not given)	inactive	
CC(O)CCO (stereo not given)	inactive	
COP(=S)(OC)SCN1C(=O)c2ccccc2C1=O	inactive	
